Rv3671c protease = inhibitors of M. tuberculosis serine protease Rv3671c. P9WHR9. inhibition, % at 5.96 µM. actives 0.048% (n = 320,000). AID 2606; in the data active = inhibition above about 38%;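 note: extracellular domain of Rv3671c used as enzyme; 0% = enzyme with DMSO and 100% = no enzyme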
MazEF act = increases E. coli MazEF RNase cleavage of RNA; P0AE70; FAM/BHQ RNA-DNA oligo cleavage fluorescence, 5 h; activation, % at 20 µM; actives 0.32% (n = 350,000); in the data active = activation above about 50%
Target sequence (P0AE70 whole entry, looked up): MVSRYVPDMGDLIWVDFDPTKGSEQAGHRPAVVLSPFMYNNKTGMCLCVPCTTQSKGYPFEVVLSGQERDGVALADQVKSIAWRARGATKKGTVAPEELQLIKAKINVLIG
Mtb bLac sens = beta-lactam sensitization of Mtb H37Rv; M. tuberculosis H37Rv growth with meropenem, percent inhibition; inhibition, % at 25 µM; actives 0.27% (n = 330,000); AID 434955; call rule not given here;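 note: growth measured after seven days incubation then overnight dye step; 0% = bacteria only wells and 100% = bacteria with antibiotic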
UGM FP inh = blocks M. tuberculosis UGM enzyme. actives 0.06% (n = 320,000). purified UGM, fluorescence polarization probe displacement. inhibition, % at 10 µM; in the data active = inhibition above about 10%, passing the limit was not always enough
Target sequence (P9WIQ1 whole entry, looked up): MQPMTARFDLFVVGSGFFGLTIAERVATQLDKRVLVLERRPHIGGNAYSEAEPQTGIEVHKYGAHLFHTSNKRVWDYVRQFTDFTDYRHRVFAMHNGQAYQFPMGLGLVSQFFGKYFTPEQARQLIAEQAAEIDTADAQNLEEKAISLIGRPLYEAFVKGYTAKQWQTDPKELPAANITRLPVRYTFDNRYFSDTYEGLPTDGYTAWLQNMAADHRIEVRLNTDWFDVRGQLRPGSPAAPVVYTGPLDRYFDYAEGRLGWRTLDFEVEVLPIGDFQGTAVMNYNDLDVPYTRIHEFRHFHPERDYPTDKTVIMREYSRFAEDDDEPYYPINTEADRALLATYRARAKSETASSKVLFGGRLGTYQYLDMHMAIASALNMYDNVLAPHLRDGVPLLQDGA
RecA splice inh = blocks M. tuberculosis RecA intein splicing; P9WHJ3; cell-free RecA intein splicing, fluorescence; inhibition, % (no concentration beside the values); actives 0.75% (n = 290,000); AID 2221; in the data active = inhibition above about 30%;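 note: 0% = vehicle wells and 100% = reference inhibitor control wells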
TcdB inh = blocks C. difficile toxin B glycohydrolase activity | P18177 | TcdB glycohydrolase enzymatic assay, plate reader | inhibition, % at 9.99 µM | actives 0.24% (n = 350,000) | AID 652162; in the data active = inhibition above about 10%
An asterisk follows results filed as active; i = inactive; ? = inconclusive; . = not tested or not shown; + = active, no number. Rows were chosen to be rich in hits. Some 0.97% of all compounds tested hit in one or more screens of this group.

SMILES | Rv3671c protease | MazEF act | Mtb bLac sens | UGM FP inh | RecA splice inh | TcdB inh
CNC(=O)C[C@H]1CC[C@H]2[C@H](COc3ccc(NC(=O)c4cccc(OC)c4)cc3C(=O)N2C)O1 | . | . | . | . | . | -5.4
NC(=O)CSc1nnc(-c2cc(-c3cccs3)nc3ccccc23)o1 | -14.4 | 58.8* | 3.8 | 2.3 | . | .
Cc1ccc(C(=O)NCCCNc2ccc(C(F)(F)F)cc2[N+](=O)[O-])cc1 | -0.7 | 3.7 | -3.8 | 1.9 | -0.1 | -0.9
Cc1cc(C(=O)Nc2cccc3c2O[C@H](CN(C)C(=O)Nc2ccc(C(F)(F)F)cc2)[C@@H](C)CN([C@@H](C)CO)C3=O)n(C)n1 | . | . | . | . | . | 0.9
COc1ccc(C(=O)NCC2(c3ccc(OC)c(OC)c3)CCCC2)cc1OC | . | 4.8 | . | . | . | 1.2
Cc1cc(NC(=O)CCCN2C(=O)c3cccnc3C2=O)no1 | -3.6 | 0.9 | 0.1 | 0.7 | -1.6 | .
Cc1cc(/C=C2\C(=O)NC(=O)N(Cc3ccccc3Cl)C2=O)c(C)n1-c1ccc(C(=O)O)cc1 | -6.2 | 59.1* | 0.9 | -1.4 | -2.6 | -0.3
CCCCCCN1C=CC=C/C1=C\C=C(C#N)C#N | 1.9 | -63.0 | 19.3 | 15.6* | . | 2.6
CCOc1ccc(C2C(C#N)=C(N)N3C(=C2C#N)Sc2ccccc23)cc1 (configuration not stated) | -7.0 | 99.9* | 0.1 | 0.5 | -10.4 | .
CCOC(=O)c1c(NC(=S)Nc2ccccc2)sc2c1CCCCC2 | 0.9 | -1.9 | 2.7 | -0.7 | -1.7 | .
Nc1nonc1-n1nnc(C(=O)N/N=C/c2ccccc2Cl)c1CSc1ccccc1 | -17.8 | -0.1 | -1.5 | 6.3 | . | -0.1
CCCNC(=O)N1CC[C@@H]2[C@@H](CO)N(C)c3ccc(-c4ccc(F)cc4)cc3[C@@H]21 | . | . | . | . | . | 11.8*
CCOC(=O)c1c(NC(=O)Nc2ccc(C)cc2)sc2c1CCN(C)C2 | -8.5 | 50.3* | 1.6 | -0.4 | . | 3.1
Nc1c(Sc2ccccc2)c(=O)[nH]c(=O)n1Cc1ccccc1 | -11.1 | 10.0 | -0.6 | -0.5 | 1.0 | .
CCN1/C(=C/C=C/c2sc3ccccc3[n+]2CC)Sc2ccccc21 | -368.7 | -456.8 | 81.0 | -2.3 | 19.8 | .
CO[C@H]1CN(C)C(=O)c2ccc(NS(C)(=O)=O)cc2OC[C@@H](C)N(C(=O)C2CCC2)C[C@@H]1C | . | . | . | . | . | 0.7
Cc1nn(C)cc1-c1n[nH]c(=S)n1-c1ccc(F)cc1 | 4.4 | 2.5 | -2.6 | 3.8 | -2.8 | 10.4*
Cc1c(NC(=O)CSc2ccc(Cl)cc2)cccc1-c1nc2cc(Cl)ccc2o1 | -2.9 | 129.4* | 1.0 | 2.3 | 0.0 | 0.5
CCOC(=O)N1CCN(S(=O)(=O)c2ccc(C(=O)Nc3sc4c(c3C(=O)OC)CCN(C)C4)cc2)CC1 | 6.0 | 295.4* | 55.1 | 0.9 | -2.0 | -2.9
O=C(C[C@@H]1CC[C@@H]2[C@H](COC[C@@H](O)CN2C(=O)c2ccccc2F)O1)NCc1ccc(F)cc1 | . | . | . | . | . | 1.1
C[C@H](NC(=O)C[C@H]1C[C@H]2c3cc(NC(=O)CC4CC4)ccc3O[C@H]2[C@@H](CO)O1)c1ccccc1 | . | . | . | . | . | 0.8
COCC#Cc1ccc2c(c1)O[C@@H](CN(C)C(=O)CC1CC1)[C@H](C)CN([C@@H](C)CO)S2(=O)=O | . | . | . | . | . | 12.7*
Cc1cccc(CN2CCN(C(=O)CCl)CC2)c1 | -14.9 | 4.4 | 97.9 | -2.5 | 33.1* | .
CN(C)C(=O)C[C@H]1C[C@H]2c3cc(NC(=O)NC4CCCC4)ccc3O[C@H]2[C@H](CO)O1 | . | . | . | . | . | 0.0
C[C@@H]1CN([C@@H](C)CO)C(=O)c2cc(NC(=O)CCC(F)(F)F)ccc2O[C@@H]1CN(C)C | . | . | . | . | . | -1.0
SMILES | Rv3671c protease | MazEF act | Mtb bLac sens | UGM FP inh | RecA splice inh | TcdB inh
O=C(Nc1ccc(C(=O)N2CCOCC2)cc1)c1cnn2c(C(F)F)cc(-c3ccccc3)nc12 | 4.0 | 66.3* | -1.6 | 1.2 | -5.0 | 0.4
CC[C@@]1(O)C(=O)OCc2c1cc1n(c2=O)Cc2cc3c(CN(C)C)c(O)ccc3nc2-1 | 6.3 | i | -0.4 | 33.5* | i | 3.9
CO[C@@H](CN(C)C(=O)C1CCOCC1)[C@H](C)CN(C(=O)Nc1ccc(F)cc1)[C@@H](C)CO | . | . | . | . | . | 1.1
COc1ccc2c3c([nH]c2c1)[C@@H](CO)N(Cc1ccncc1)CC31CN(CC2CCOCC2)C1 | . | . | . | . | . | 0.3
CC(=O)Nc1ccc(S(=O)(=O)N2CCCC(C(=O)O)C2)cc1 (configuration not stated) | -4.8 | 6.6 | 11.3 | 1.1 | 0.4 | 18.0*
Nc1nonc1-n1nnc(C(=O)N/N=C/c2ccc3c(c2)OCO3)c1CSc1ccccc1 | 1.0 | 72.1* | -4.1 | -1.8 | -4.7 | 1.6
O=C(c1ccc([N+](=O)[O-])cc1)N1CCN(c2cccc3[nH]ccc23)CC1 | 5.4 | 2.6 | 6.8 | -0.8 | -1.3 | 10.0*
CC[C@@]1(O)C(=O)OCc2c1cc1n(c2=O)Cc2cc3c(N)cccc3nc2-1 | -0.5 | 9.6 | -4.6 | 1.5 | -4.3 | -0.5
CCc1[nH]nc2c1C(c1ccc(C)o1)C(C#N)=C(N)O2 (configuration not stated) | 3.9 | 6.2 | -10.6 | -0.9 | 49.2* | -1.3
CCc1[nH]nc2c1C(Cc1ccccc1)C(C#N)=C(N)O2 (configuration not stated) | 2.5 | 11.7 | 1.7 | 1.0 | 59.1* | .
C/C=C/c1cnc2c(c1)C(=O)N([C@H](C)CO)C[C@@H](C)[C@H](CN(C)S(=O)(=O)c1ccc(F)cc1)O2 | . | . | . | . | . | -1.5
CCOC1OC(=O)C(Cl)=C1Nc1ccccc1C (configuration not stated) | -5.8 | 1.7 | 98.4 | 1.5 | -1.6 | .
CN1OC[C@@H]2CN(C(=O)C(C)(C)C)[C@H](c3cccc(Br)c3)C[C@@H]21 | . | 52.7* | . | . | . | 1.3
C[C@@H]1CCCCO[C@H](CN(C)C(=O)C2CCCCC2)[C@H](C)CN([C@H](C)CO)C(=O)c2cc(NS(=O)(=O)c3cccs3)ccc2O1 | . | . | . | . | . | -4.0
COc1cc(NCc2ccccc2O)c2ncccc2c1 | . | 0.5 | . | . | 0.8 | 1.2
CCN1C(=O)NC(=O)/C(=C\c2cn(CC(=O)N3CCCCC3C)c3ccccc23)C1=O (configuration not stated) | -11.6 | + | ? | 6.2 | 2.0 | .
COc1ccccc1S(=O)(=O)N(C)C[C@H]1Oc2cc(/C=C/c3ccccc3)ccc2S(=O)(=O)N([C@@H](C)CO)C[C@@H]1C | . | . | . | . | . | -1.3
COCC#Cc1cnc2c(c1)C(=O)N([C@@H](C)CO)C[C@H](C)[C@@H](CN(C)C(=O)Cc1cccnc1)O2 | . | . | . | . | . | 0.1
O=c1oc(/C=C/c2ccccc2)nc2sc3c(c12)CCC3 | -3.9 | 323.6* | 91.6 | 2.9 | -5.3 | .
COc1cc(N=Nc2c(C)n(C)n(-c3ccccc3)c2=O)ccc1N | 10.3 | 0.8 | -1.0 | 2.1 | -0.9 | 14.1*
Cc1ccc(S(=O)(=O)NN=C2CCC(C(C)(C)C)CC2)cc1[N+](=O)[O-] (configuration not stated) | 4.8 | 115.0* | -3.9 | 0.5 | 2.7 | .
CO[C@@H]1CN(C)C(=O)c2ccc(NS(=O)(=O)c3cn(C)cn3)cc2OC[C@@H](C)N(Cc2ccc(C(F)(F)F)cc2)C[C@H]1C | . | . | . | . | . | 1.6
